40 compounds from PubChem BioAssay AID2763 (National Center for Advancing Translational Sciences (NCATS), 2010) can be followed below.

Records with an inconclusive call do not appear. Where a call stands in place of a potency, no number is given. Active and inactive are the calls of the source. Calls follow the shape of the dose curve; as a rule, active = well fitted inhibition curve with a large enough effect; inconclusive = small, poorly fitted or top-dose-only effect, or effect the other way; inactive = no such curve, though single readings can be large or run the other way.
Potency is read from the fitted curve at half-maximal effect.

This assay can be described thus: Concentration response confirmation VP16 counterscreen for inhibitors of ROR gamma transcriptional activity. Also: nearly all actives have a fitted effect of over 70% in size. The settings on record: Drosophila S2 Gal4-VP16 UAS-luciferase, luminescence, 20 h; series mostly up to 46.1 µM. The text has this: NIH Molecular Libraries Probe Production Network [MLPCN] NIH Chemical Genomics Center [NCGC] MLPCN Grant: R03 DA026211-01 Assay Provider: Dan Littman, New York University Assay Overview: The retinoic acid-related orphan receptor (ROR) gamma is a transcription factor that has a central role in the differentiation of Th17 cells, a subset of T helper cells that secrete the inflammatory cytokines IL-17, IL-17F, and IL-22. Th17 cells have been implicated in graft versus host disease, autoimmune disease and asthma. ROR gamma is induced in naive T helper cells in the presence of TGF-beta combined with IL-6, IL-21, or IL-23, and thereafter directs the expression of the Th17 lineage cytokines. To identify nonspecific inhibitors, a Drosophila Schneider cell line was stably transfected with two vectors: a gene expressing a fusion of the Gal4 DNA binding domain and the transactivation domain of the viral transcription factor VP16, under the control of the metallothionine promoter and a Photinus luciferase reporter regulated by the Gal4 binding site enhancer, UAS. […] Small molecule inhibitors that inhibit components common to the RORgt and VP16 assays, such as the Gal4 DNA binding domain or the UAS luciferase reporter, will be active in both assays and thus scored as nonspecific.
Assay Protocol Summary: For screening, 600 cells in 4 uL/well were dispensed into white solid 1536-well plates (Grenier) using a solenoid-based dispenser. Following transfer of 23 nL compound or DMSO vehicle by a pin tool, the plates were incubated 1 hr at ambient temperature, and 1 uL/well copper sulfate (700 uM final concentration) was added. The plates were centrifuged 15 s at 1000 RPM and incubated 20 hr at ambient temperature. After addition of 1.5 uL Photinus luciferase detection reagent, the plates were incubated 10 min at ambient temperature and then read by an ViewLux (Perkin Elmer) to detect luminescence.
For orientation: The purpose of a counterscreen is to sort out artefacts and off-target activity.
For `C=CCNc1nc(Nc2ccc([N+](=O)[O-])cc2)nc(N2CCCC2)n1`, the Potency is 19.9 µM (active). The same measure for `CCN(CC(=O)NCCc1ccc(Cl)cc1)Cc1nc2ccccc2c(=O)[nH]1`: 25 µM (active); for `COc1ccc(C(=O)Nc2ccc(NC(=O)c3cccs3)cn2)cc1`: “inactive”; for `Cc1cc(Br)c2nc3c(c(C(=O)O)c2c1)CCCCC3`: “inactive”. To `O=C(CSc1n[nH]c(=O)n1-c1ccc2c(c1)OCCO2)Nc1ccccc1` belongs “inactive”; to `CCN1CCCc2cc(CN(CCN3CCOCC3)C(=S)Nc3ccc(C)cc3)ccc21`, 11.2 µM (active).

In the case of `Cc1ccc2nc(-c3ccc(NC(=O)COC(=O)c4ccc([N+](=O)[O-])o4)cc3)sc2c1`, the Potency was 3.53 µM (active). To `NC(=O)/C=C/C(=O)Nc1ccc(Cl)cc1` belongs 8.88 µM (active); to `CCn1nc(C)c(CN2CCC(n3nccc3NC(=O)c3ccc4c(c3)OCO4)CC2)c1C`, “inactive”; to `COc1cccc(-c2cc(C(=O)N3CCc4ccccc4C3)[nH]n2)c1`, “inactive”.

For `COc1ccc(-c2cc(C(=O)NNC3=NCCC3)c3c(C)nn(-c4ccccc4)c3n2)cc1`, the Potency is 2.5 µM (active). The same measure for `c1ccc(-c2ncc3c(ccc4ccccc43)n2)cc1`: 8.88 µM (active); for `CC(C)(C)NC(=O)CSc1nc2ccc(NC(=O)CSc3nnnn3Cc3ccccc3)cc2s1`: 12.5 µM (active). To `O=C(CCCOc1ccccc1)Nc1nc2ccccc2[nH]1` belongs “inactive”; to `CCOC(=O)c1oc2cccc(OCC(O)CNC(C)C)c2c1C` (stereo not given), “inactive”; to `CCN(CC)c1ccc(/C=N/n2c(-c3ccccc3Br)n[nH]c2=S)cc1`, “inactive”. The same measure for `Cc1ccc(NC(=O)CCN2CCN(C)CC2)cc1`: “inactive”. As for `Cn1nnnc1NCc1ccccc1F`, the Potency entry was “inactive”. To `Cc1cccc(-c2ocnc2C(=O)Nc2ccccc2NC(=O)c2ccccn2)c1` belongs 7.91 µM (active); to `CCCCn1c(CN2CCN(c3ccccc3)CC2)nc2c1c(=O)n(C)c(=O)n2C`, 8.88 µM (active). For the compound `COc1ccccc1CNC(=O)[C@@H](NC(=O)C1CCN(C(=O)[C@@H]2CCCN2C(=O)OC(C)(C)C)CC1)C(C)C`, the Potency result was “inactive”. Turning to `CCOc1ncccc1C(=O)OCC(=O)Nc1ccc(-c2nc3ccc(C)cc3s2)cc1`, the Potency is 3.53 µM (active). With `O=C1CC(c2ccc(F)cc2)CC(O)=C1C1NCCc2ccccc21` (stereo not given), the Potency result was “inactive”. In the case of `Cc1ccc(C)c(-n2[nH]c3c4c(ccc3c2=O)C(=O)c2ccccc2C4=O)c1`, the Potency entry is “inactive”. To `O=c1oc2c3c(nn2c2ccccc12)CCCC3` belongs “inactive”; to `O=C(NCC1CCCO1)C(C(=O)c1ccccc1)n1ccccc1=O` (stereo not given), “inactive”. The same measure for `CCN1CCCc2cc(CN(CCN3CCOCC3)C(=S)Nc3ccccc3C)ccc21`: 15.8 µM (active); for `O=C(NC(=S)Nc1nc(-c2ccccc2)cs1)c1cncc(Br)c1`: 7.91 µM (active); for `CCC(C)NC(=O)CSc1nnc(-c2cc(-c3ccc(C)cc3)nc3ccccc23)n1N` (stereo not given): “inactive”.

In the case of `COC1CCN(C(=O)c2cc(COc3ccc(-n4cncn4)cc3)on2)CC1`, the Potency entry was “inactive”. With `c1ccc(Cn2c(-c3ccccc3)c[n+]3c2SCCC3)cc1`, the Potency entry is “inactive”. Turning to `Oc1ccc(COCc2ccccc2)c2cccnc12`, the Potency was 2.5 µM (active). Turning to `O=C(CSc1nc2ccc(NC(=O)CSc3nnnn3Cc3ccccc3)cc2s1)Nc1ccccc1`, the Potency entry was “inactive”. Regarding `Cc1ccc(S(=O)(=O)NCc2ccncc2)cc1`, the Potency is 12.5 µM (active).

For `COC(=O)c1ccc(Oc2cc(C)nc(-n3nc(C)cc3C)n2)cc1`, the Potency is 7.91 µM (active). To `CCOC(=O)c1ccc2nc(Nc3nc4ccc(F)cc4s3)sc2c1` belongs 25 µM (active); to `COc1ccc(-c2cc(-c3ccccc3)n[nH]2)c(O)c1`, 19.9 µM (active). Consider `COC(=O)Cn1c(CN2CCc3ccccc3C2)nc2c1c(=O)n(C)c(=O)n2C`, for which the Potency was 6.28 µM (active). To `COc1cc(C2c3cc4c(cc3C(OC3OC5COC(c6cccs6)OC5C(O)C3O)C3COC(=O)C23)OCO4)cc(OC)c1O` (stereo not given) belongs 25 µM (active); to `Cc1cc(C)c(S(=O)(=O)NCCn2ccc3ccccc32)c(C)c1`, “inactive”.
